Reference: PubChem BioAssay AID1159580 (chemical genetic matrix, 2015)
“And” between values parts separate entries of the source, which are not always exact repeats. Equal entries are not always repeated. Hit rate of the full screen: of about 5,500 compounds, about 2,000 (36%) were called active. Inconclusive results (about 18%) are left out. No stated cut-off is given here; in the data, active means normalized growth mostly below about 0.91 (no sharp cut-off); inconclusive means no clear call, values can overlap the other calls; inactive means mostly above about 0.92. This is one part of the list.

Assay: chemical genetic growth profiling, strain panel (AID 1159580);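 further: tested at 20 µM; growth read once vehicle control cultures reached saturation at 30 °C; 1 = growth at the plate median or of vehicle wells; lower values mean less growth of the strain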
Conditions: S. cerevisiae deletion strains, growth OD

Measured: normalized growth

CNC(=O)CSP(=S)(OC)OC
inactive: locus YAL013W, strain DEP1, hits give low values 1.02 | locus YAL021C, strain ccr4, hits give low values 1.01 | locus YAL026C, strain drs2, hits give low values 1.01 | locus YAL030W, strain snc1, hits give low values 1.01 | locus YBL061C, strain skt5, hits give low values 1.03 | locus YBR009C, strain hhf1, hits give low values 0.999 | locus YBR021W, strain FUR4, hits give low values 0.994 | locus YBR023C, strain chs3, hits give low values 1.03 | locus YBR171W, strain sec66, hits give low values 1.03 | locus YBR229C, strain ROT2, hits give low values 1.01 | locus YBR231C, strain swc5, hits give low values 1.01 | locus YBR279W, strain paf1, hits give low values 1.01 | locus YCL011C, strain gbp2, hits give low values 1.02 | locus YCL016C, strain dcc1, hits give low values 1.02 | locus YCL029C, strain bik1, hits give low values 1.01 | locus YCL061C, strain MRC1, hits give low values 1.01 | locus YCL069W, strain vba3, hits give low values 1.02 | locus YCR088W, strain abp1, hits give low values 1.01 | locus YDL005C, strain med2, hits give low values 1.03 | locus YDL035C, strain GPR1, hits give low values 1.02 | locus YDL040C, strain nat1, hits give low values 1.02 | locus YDL074C, strain BRE1, hits give low values 0.971 | locus YDL101C, strain DUN1, hits give low values 1 | locus YDL134C, strain PPH21, hits give low values 1 | locus YDL185W, strain tfp1, hits give low values 1.03 | locus YDL192W, strain arf1, hits give low values 1.02 | locus YDR001C, strain nth1, hits give low values 1.01 | locus YDR069C, strain doa4, hits give low values 1.02 | locus YDR101C, strain arx1, hits give low values 1.02 | locus YDR137W, strain rgp1, hits give low values 1.03 | locus YDR150W, strain NUM1, hits give low values 1.01 | locus YDR159W, strain sac3, hits give low values 1.02 | locus YDR162C, strain NBP2, hits give low values 1.01 | locus YDR195W, strain ref2 0.99 | locus YDR297W, strain sur2, hits give low values 1.01 | locus YDR318W, strain mcm21, hits give low values 1.02 | locus YDR334W, strain swr1, hits give low values 1.02 | locus YDR335W, strain msn5, hits give low values 1.01 | locus YDR388W, hits give low values 1.02 | locus YDR392W, strain spt3, hits give low values 1.01 | locus YDR502C, strain sam2, hits give low values 1.02 | locus YEL003W, strain gim4, hits give low values 1.01 | locus YEL037C, strain rad23, hits give low values 1.02 | locus YEL061C, strain CIN8 (second series), hits give low values 1.01 | locus YEL061C, strain CIN8, hits give low values 1.01 | locus YER015W, strain faa2, hits give low values 1.02 | locus YER016W, strain bim1, hits give low values 1.02 | locus YER110C, hits give low values 1.02 | locus YER111C, strain swi4, hits give low values 1.01 | locus YER155C, strain BEM2 (second series), hits give low values 1.02 | locus YER155C, strain BEM2, hits give low values 1.01 | locus YER167W, strain BCK2, hits give low values 1.01 | locus YFR010W, strain ubp6, hits give low values 1.01 | locus YGL078C, strain dbp3, hits give low values 1.02 | locus YGL086W, strain mad1, hits give low values 1.01 | locus YGL167C, strain pmr1, hits give low values 1.02 | locus YGL173C, strain kem1, hits give low values 1.02 | locus YGL227W, strain vid30, hits give low values 1.01 | locus YGL240W, strain doc1, hits give low values 1 | locus YGL248W, strain PDE1, hits give low values 1 | locus YGL253W, strain hxk2, hits give low values 1.03 | locus YGR078C, strain PAC10, hits give low values 1.02 | locus YGR135W, strain pre9, hits give low values 1.01 | locus YGR229C, strain SMI1, hits give low values 1.03 | locus YGR252W, strain gcn5, hits give low values 0.995 | locus YHR013C, strain ard1, hits give low values 1.01 | locus YHR027C, strain rpn1, hits give low values 1.02 | locus YHR030C, strain SLT2, hits give low values 1.03 and 1.08 | locus YHR079C, strain IRE1 (second series), hits give low values 1.02 | locus YHR079C, strain IRE1, hits give low values 1.04 | locus YHR094C, strain hxt1, hits give low values 1.02 | locus YHR129C, strain ARP1, hits give low values 1.01 | locus YHR142W, strain chs7, hits give low values 1.03 | locus YHR200W, strain rpn10, hits give low values 1.02 | locus YIL066C, strain RNR3, hits give low values 1.04 | locus YIL073C, strain SPO22, hits give low values 1.09 | locus YIL125W, strain kgd1, hits give low values 1.01 | locus YIR030C, strain dcg1, hits give low values 1.03 | locus YJL092W, strain hpr5, hits give low values 1.01 | locus YJL095W, strain BCK1 (second series), hits give low values 1.03 | locus YJL095W, strain BCK1, hits give low values 1 and 1.08 | locus YJL115W, strain asf1, hits give low values 1.01 | locus YJL129C, strain trk1, hits give low values 1.03 | locus YJL134W, strain LCB3, hits give low values 1 | locus YJL154C, strain vps35, hits give low values 1.01 | locus YJL164C, strain tpk1, hits give low values 1.02 | locus YJL166W, strain qcr8, hits give low values 1 | locus YJL168C, strain set2, hits give low values 1.02 | locus YJL187C, strain SWE1 (second series), hits give low values 1.02 | locus YJR043C, strain POL32, hits give low values 0.998 | locus YJR066W, strain TOR1, hits give low values 0.992
